# Source: PubChem BioAssay (Tox21)
# Records with an inconclusive call do not appear. Values without a mark were called inactive. Activity calls are given as the source filed them. The call rests on the fitted dose curve; in most records, active means well fitted cell-killing curve with a large enough effect in the repeat runs; inconclusive means weak or mixed curves, or effect the other way; inactive means flat fitted curve, though single readings scatter.
# Test: cAMP Responsive Elements (CRE) small molecule antagonists, cell-based qHTS assay: qHTS cell viability counter screen (AID 2060913); further: nearly all actives have a fitted effect of over 40% in size
# Conditions: CRE-bla HEK293T viability, CellTiter-Glo luminescence, 5 h; series mostly up to 92.4 µM; viability change, negative = cytotoxic: at the top concentration
# In short: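 CRE-bla HEK293T cells (2,000/well, 18 h) given compound plus NKH477 0.25 uM final for 3 h at 37C; viability counter-screen by CellTiter-Glo luminescence in same wells after 30 min.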
# On the % scale 0 is the no-effect control and ±100 the full control effect; potency means the concentration at half of the fitted maximal effect.
SMILES,Potency,"viability change, negative = cytotoxic"
CC(C)OC(=O)C(C)(C)Oc1ccc(C(=O)c2ccc(Cl)cc2)cc1,inactive,–
CCc1cccc(CC)c1N(COC)C(=O)CS(=O)(=O)O,–,5.57%
Nc1cc([N+](=O)[O-])ccc1C(=O)O,inactive,–
CC(C)COC(=O)c1ccc(N)cc1,–,6.18% [at 42.5 µM]
COc1nc(N)nc2nc[nH]c12,–,14.2%
CCCCOC(=O)CO,–,2.19%
FC(F)(F)c1ccc(Cl)cc1Cl,–,2.06%
Nc1ncnc2c1ncn2[C@@H]1O[C@H](COP(=O)(O)O)[C@@H](O)[C@H]1O,–,10.5% [at 42.5 µM]
NNc1nnc(NN)c2ccccc12,–,1.28% [at 42.5 µM]
O=C1c2cccc(O)c2C(=O)c2c(O)cc(CO)cc21,–,-11.5%
CCC(C)NC(N)=O (stereo not drawn),–,2.05%
CCCCCN=C(N)N/N=C/c1c[nH]c2ccc(OC)cc12,29.8 µM (active),–
C[C@H]1[C@@H](c2ccccc2)NC(=O)N1C,–,-2.74%
O=S1(=O)OC(c2ccc(O)cc2)(c2ccc(O)cc2)c2ccccc21,inactive,–
COCCc1ccc(OCC(O)CNC(C)C)cc1 (stereo not drawn),inactive,–
NCCNc1cccc2ccccc12,inactive,–
CCCCCOC(=O)COc1cc(N2C(=O)C3=C(CCCC3)C2=O)c(F)cc1Cl,–,7.55%
C[Si](C)(C)Cl,–,8.26%
